Assay results published in PubChem BioAssay.
Calls of active or inactive are those of the source.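 Rule for the calls, unless noted: active = fluorescence slope after compound addition differing from the mean of all screened samples at 99.7% confidence, in either direction; inactive = the rest.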

Target: Voltage-gated potassium channel subunit beta-2 (Rattus norvegicus) (UniProt P62483)
Assay: KvBeta positive modulators, primary screen, biochemical, NADPH fluorescence (AID 623;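 active = NADPH fluorescence slope more negative than the mean of all samples by about 3 SD, 99.7% confidence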;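 note: fluorescence intensity change per second fitted from 20 to 320 s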)
Details: Recombinant KvBeta, NADPH fluorescence decrease slope, 10 min; at 10 µM; stronger effect = lower value

Sequence of Voltage-gated potassium channel subunit beta-2 (Rattus norvegicus) (P62483 whole entry, looked up): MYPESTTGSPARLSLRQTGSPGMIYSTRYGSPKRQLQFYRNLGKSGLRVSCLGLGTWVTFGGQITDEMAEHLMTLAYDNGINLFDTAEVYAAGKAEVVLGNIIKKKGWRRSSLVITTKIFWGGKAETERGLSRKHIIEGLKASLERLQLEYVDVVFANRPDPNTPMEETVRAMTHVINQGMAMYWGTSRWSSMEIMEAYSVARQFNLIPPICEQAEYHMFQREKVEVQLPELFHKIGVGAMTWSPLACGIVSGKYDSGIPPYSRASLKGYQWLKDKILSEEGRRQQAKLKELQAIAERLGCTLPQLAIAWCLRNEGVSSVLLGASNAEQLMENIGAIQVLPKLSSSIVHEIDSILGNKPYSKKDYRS

NADPH fluorescence slope, inactive:
CN(Cc1ccccc1)Cc1nc2c(c(=O)n(C)c(=O)n2C)n1Cc1ccc(Cl)cc1 -1.8e-05
C=CCOC(=O)CCC(=O)Nc1cc(OC)nc(OC)n1 -4.9e-06
O=C(NCc1cccs1)c1cc2c(s1)-c1ccccc1OC2 -3.3e-06
O=C(O)CN1C(=O)C2(OCCCO2)c2ccccc21 6.1e-05
CS(=O)(=O)c1ccc2nc(NC(=O)c3cccs3)sc2c1 -5.8e-05
CSc1nc(C)cc(OCC(=O)N2CCOCC2)n1 -3.8e-05
CC1CN(C(=O)CSc2nnc(-c3ccncc3)n2-c2ccccc2)CC(C)O1 (stereo not given) 5.9e-06
CCOC(=O)c1cccc(NC(=O)c2ccco2)c1 -6e-05
Cc1ccc(Cn2c(=N)c(C(=O)NCc3ccco3)cc3c(=O)n4ccccc4nc32)cc1 -5.9e-05
COC(=O)c1ccccc1S(=O)(=O)NC(=O)c1ccccc1 -3.3e-08
N#Cc1ccc(COC(=O)Cn2nnc(-c3ccccc3)n2)cc1 -1.6e-05
CCOC(=O)Nc1c(O)ccc2oc(C)c(-c3ccccc3)c12 -0.000121
CCOC(=O)C1CCN(Cc2ccc(OC)c(C)c2OC)CC1 -2.1e-05
O=C(CSCc1cnn(-c2ccccc2)c1-n1cccc1)NCC1CCCO1 (stereo not given) -4.7e-05
CCOc1ccc(C2CC(c3cccc(OC)c3)Nc3nc(N)nn32)cc1 (stereo not given) 7.9e-07
CCOc1ccc(-c2nc(C#N)c(NCc3ccc4c(c3)OCO4)o2)cc1 -4.4e-05
COc1cccc(-c2nnc(NC(C)=O)o2)c1 -6.1e-05
CC1(C)CC(=O)C(C#N)=C(NCCCO)C1 -3.8e-05
COc1cccc(-c2noc(-c3cccs3)n2)c1 2.2e-06
CCOC(=O)CCc1c(C)nc2cc(-c3ccc(F)cc3)[nH]n2c1=O -3.9e-05
CCOC(=O)c1c(C)[nH]c(C(=O)COC(=O)C2CC2C)c1C (stereo not given) -5.4e-05
CCN(CC)S(=O)(=O)c1ccc(F)c(C(=O)NCCC(C)C)c1 -1.6e-05
CCOC(=O)c1cnn(-c2cc(C)nc3c(-c4ccccc4)c(C)nn23)c1N -3.2e-05
CC(NCc1ccco1)C(=O)N1CCc2ccccc2C1 (stereo not given) -0.000253
COc1ccc(OC)c(-c2nnc(SCC(=O)NC3CCCCC3)o2)c1 -1.4e-05
O=C1NC2(Nc3ccccc31)C(=O)Nc1ccccc12 (stereo not given) -4.5e-06
CCN(CC)CCCN1C(=O)C(=O)/C(=C(/O)c2ccc3c(c2)OCO3)C1c1ccccn1 (stereo not given) -4.9e-05
COc1ccc(Cn2nnnc2C(c2cc3cc(C)cc(C)c3[nH]c2=O)N2CCOCC2)cc1 (stereo not given) -6.8e-05
COCCN(CCOC)Cc1c(C)[nH]c2ccccc2c1=O -1.7e-05
CN(CCNS(=O)(=O)c1ccc2c(c1)oc(=O)n2C)Cc1ccccc1 -4.2e-05
CCOC(=O)c1c(C)[nH]c(C)c1C(=O)COc1ccc(NC(=O)c2ccco2)cc1 1.7e-05
CCCCn1c(NCCC)nc2c1c(=O)[nH]c(=O)n2C -0.000106
COc1cccc(C2C(C(N)=O)=C(C)Nc3nc(CCCO)nn32)c1OC (stereo not given) -2.8e-05
C(=N/n1c2ccccc2c2ccccc21)/c1ccco1 -0.000138
COC(=O)Cc1c(C)nc2nc[nH]n2c1=O -4e-05
Cc1cccc(CC(=O)Nc2c3c(nn2-c2cccc(Cl)c2)CS(=O)C3)c1 (stereo not given) 2.8e-05
Cc1ccc(CNC(=O)COC(=O)c2c(C)noc2C)cc1 -4.4e-05
CCOCCc1nnc(NC(=O)c2ccc(OC)c(OC)c2)s1 -4.8e-05
Cc1cccc(C2CC(c3ccccc3)Nc3nc(N)nn32)c1 (stereo not given) -5.7e-06
Cc1nn(C)c(C)c1NC(=O)CCSc1nc(-c2ccco2)cc(C(F)(F)F)n1 -6.1e-05

Target: Alpha-2C adrenergic receptor (Homo sapiens) (UniProt P18825)
Sequence (P18825 whole entry, looked up): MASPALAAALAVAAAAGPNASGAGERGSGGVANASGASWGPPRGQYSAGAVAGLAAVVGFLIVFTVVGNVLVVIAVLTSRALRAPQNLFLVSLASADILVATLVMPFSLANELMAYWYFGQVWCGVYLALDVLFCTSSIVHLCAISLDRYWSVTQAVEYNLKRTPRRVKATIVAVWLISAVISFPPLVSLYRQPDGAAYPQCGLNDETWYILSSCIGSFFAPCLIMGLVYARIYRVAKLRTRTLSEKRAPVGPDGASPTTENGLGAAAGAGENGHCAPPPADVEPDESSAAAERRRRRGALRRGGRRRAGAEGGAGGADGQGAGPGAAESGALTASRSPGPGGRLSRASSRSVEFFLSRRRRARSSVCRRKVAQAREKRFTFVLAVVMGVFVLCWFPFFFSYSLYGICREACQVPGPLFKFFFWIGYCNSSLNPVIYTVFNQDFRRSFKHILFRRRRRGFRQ
Assay: modulators of alpha2C/GIRK thallium flux, primary screen, cell-based, HEK293 alpha2C/GIRK1/2 (AID 624);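 note: slope of fluorescence ratio to pre-addition baseline per second over 15 to 24 s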
Details: thallium flux BTC fluorescence, at 10 µM, actives lie on both sides

slope, inactive:
CN(Cc1ccccc1)Cc1nc2c(c(=O)n(C)c(=O)n2C)n1Cc1ccc(Cl)cc1 0.00317
C=CCOC(=O)CCC(=O)Nc1cc(OC)nc(OC)n1 0.00745
O=C(NCc1cccs1)c1cc2c(s1)-c1ccccc1OC2 0.00728
O=C(O)CN1C(=O)C2(OCCCO2)c2ccccc21 0.0059
CS(=O)(=O)c1ccc2nc(NC(=O)c3cccs3)sc2c1 0.00673
CSc1nc(C)cc(OCC(=O)N2CCOCC2)n1 0.00307
CC1CN(C(=O)CSc2nnc(-c3ccncc3)n2-c2ccccc2)CC(C)O1 (stereo not given) 0.00638
CCOC(=O)c1cccc(NC(=O)c2ccco2)c1 0.00541
Cc1ccc(Cn2c(=N)c(C(=O)NCc3ccco3)cc3c(=O)n4ccccc4nc32)cc1 0.00216
COC(=O)c1ccccc1S(=O)(=O)NC(=O)c1ccccc1 0.00588
N#Cc1ccc(COC(=O)Cn2nnc(-c3ccccc3)n2)cc1 0.00648
CCOC(=O)Nc1c(O)ccc2oc(C)c(-c3ccccc3)c12 0.0037
CCOC(=O)C1CCN(Cc2ccc(OC)c(C)c2OC)CC1 0.00556
O=C(CSCc1cnn(-c2ccccc2)c1-n1cccc1)NCC1CCCO1 (stereo not given) 0.00606
CCOc1ccc(C2CC(c3cccc(OC)c3)Nc3nc(N)nn32)cc1 (stereo not given) 0.00629
CCOc1ccc(-c2nc(C#N)c(NCc3ccc4c(c3)OCO4)o2)cc1 0.00619
COc1cccc(-c2nnc(NC(C)=O)o2)c1 0.00477
CC1(C)CC(=O)C(C#N)=C(NCCCO)C1 0.00419
COc1cccc(-c2noc(-c3cccs3)n2)c1 0.00482
CCOC(=O)CCc1c(C)nc2cc(-c3ccc(F)cc3)[nH]n2c1=O 0.00335
CCOC(=O)c1c(C)[nH]c(C(=O)COC(=O)C2CC2C)c1C (stereo not given) 0.00548
CCN(CC)S(=O)(=O)c1ccc(F)c(C(=O)NCCC(C)C)c1 0.00438
CCOC(=O)c1cnn(-c2cc(C)nc3c(-c4ccccc4)c(C)nn23)c1N 0.00566
CC(NCc1ccco1)C(=O)N1CCc2ccccc2C1 (stereo not given) 0.00559
COc1ccc(OC)c(-c2nnc(SCC(=O)NC3CCCCC3)o2)c1 0.00689
O=C1NC2(Nc3ccccc31)C(=O)Nc1ccccc12 (stereo not given) 0.00484
CCN(CC)CCCN1C(=O)C(=O)/C(=C(/O)c2ccc3c(c2)OCO3)C1c1ccccn1 (stereo not given) 0.00526
COc1ccc(Cn2nnnc2C(c2cc3cc(C)cc(C)c3[nH]c2=O)N2CCOCC2)cc1 (stereo not given) 0.00452
COCCN(CCOC)Cc1c(C)[nH]c2ccccc2c1=O 0.00544
CN(CCNS(=O)(=O)c1ccc2c(c1)oc(=O)n2C)Cc1ccccc1 0.0075
CCOC(=O)c1c(C)[nH]c(C)c1C(=O)COc1ccc(NC(=O)c2ccco2)cc1 0.00505
CCCCn1c(NCCC)nc2c1c(=O)[nH]c(=O)n2C 0.00598
COc1cccc(C2C(C(N)=O)=C(C)Nc3nc(CCCO)nn32)c1OC (stereo not given) 0.00572
C(=N/n1c2ccccc2c2ccccc21)/c1ccco1 0.00632
COC(=O)Cc1c(C)nc2nc[nH]n2c1=O 0.0059
Cc1cccc(CC(=O)Nc2c3c(nn2-c2cccc(Cl)c2)CS(=O)C3)c1 (stereo not given) 0.00504
Cc1ccc(CNC(=O)COC(=O)c2c(C)noc2C)cc1 0.00349
CCOCCc1nnc(NC(=O)c2ccc(OC)c(OC)c2)s1 0.00549
Cc1cccc(C2CC(c3ccccc3)Nc3nc(N)nn32)c1 (stereo not given) 0.00697
Cc1nn(C)c(C)c1NC(=O)CCSc1nc(-c2ccco2)cc(C(F)(F)F)n1 0.00599
